Screening data deposited in PubChem BioAssay by National Center for Advancing Translational Sciences (NCATS).
This is a sample that favours compounds with a hit; in the whole collection about 11% have one here.
JMJD2A Tudor inh – inhibitors of human JMJD2A Tudor domain | O75164 | AlphaScreen JMJD2A-Tudor / H3K4me3 peptide binding | Potency, µM (highest dose often 114 µM), inactives show top-dose activity change, negative = inhibition, most hits filed as inhibitors | 390,000 compounds, 4.4% hits; further: on the % scale 0 is the no-effect control and ±100 the full control effect; nearly all actives have a fitted effect of over 50% in size
HP1b binding inh – blocks HP1-beta chromodomain binding to methylated histone tails; P83916; AlphaScreen HP1-beta / biotin-H3K9me3 peptide binding; Potency, µM (highest dose often 114 µM), inactives show top-dose activity change, negative = inhibition, hits mostly inhibitors; 390,000 compounds, 0.56% hits; AID 540317; further: nearly all actives have a fitted effect of over 70% in size
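HP1-beta protein (50 nM final) preincubated 30 min at room temperature with biotinylated H3(1-18)K9me3 peptide (50 nM) in PBS pH 7.4, 0.01% Tween-20, then compound added for 30 min. AlphaScreen streptavidin donor/nickel chelate acceptor beads (10 ug/mL final), 30 min dark, luminescence read.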
BAZ2B block – BAZ2B (human) inhibition; 360,000 compounds, 4.4% hits; Potency, µM (doses to about 114 µM), for the others: at the highest dose activity change, negative = inhibition, actives largely listed as inhibitors; AlphaScreen BAZ2B-H3K14Ac peptide displacement; AID 504333; further: on the % scale 0 is the no-effect control and ±100 the full control effect; nearly all actives have a fitted effect of over 60% in size
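In this displacement format the biotinylated H3(5-23) peptide acetylated at Lys14 serves as ligand at 50 nM, with BAZ2B at 50 nM in PBS pH 7.4 containing 0.01% Tween-20. Donor and acceptor beads are 10 ug/mL final.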
G9a inh – blocks human histone lysine methyltransferase G9a; AID 504332; 350,000 compounds, 8.8% hits; G9a H3K9 monomethylation, AlphaScreen, 2 h; Potency, µM (series often up to 102 µM), inactives show at the top dose activity, negative = inhibition, hits mostly inhibitors; further: on the % scale 0 is the no-effect control and ±100 the full control effect; nearly all actives have a fitted effect of over 75% in size
Target sequence (Q96KQ7 913-1193 limits assumed): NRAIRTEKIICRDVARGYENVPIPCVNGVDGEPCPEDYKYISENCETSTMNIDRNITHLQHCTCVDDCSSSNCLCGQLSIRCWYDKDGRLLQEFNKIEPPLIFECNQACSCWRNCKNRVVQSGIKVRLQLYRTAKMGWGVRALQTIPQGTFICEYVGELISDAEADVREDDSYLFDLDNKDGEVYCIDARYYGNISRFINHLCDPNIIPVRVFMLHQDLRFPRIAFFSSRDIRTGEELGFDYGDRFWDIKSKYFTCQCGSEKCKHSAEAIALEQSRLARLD
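Signal arises when biotinylated H3K9 peptide, once monomethylated, bridges streptavidin donor and antibody-captured acceptor beads. Enzyme at 20 nM was preincubated 15 min with test compounds; peptide 500 nM and SAM 20 uM then reacted for 2 h.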
VDR inh – vitamin D3 receptor (human) inhibition; P11473; 400,000 compounds, 0.93% hits; VDR-SRC2-3 peptide fluorescence polarization, 2 h; Potency, µM, for inactives: max response, negative = inhibition, usual class: inhibitors; AID 504847; further: on the % scale 0 is the no-effect control and ±100 the full control effect
Target sequence (P11473 whole entry, looked up): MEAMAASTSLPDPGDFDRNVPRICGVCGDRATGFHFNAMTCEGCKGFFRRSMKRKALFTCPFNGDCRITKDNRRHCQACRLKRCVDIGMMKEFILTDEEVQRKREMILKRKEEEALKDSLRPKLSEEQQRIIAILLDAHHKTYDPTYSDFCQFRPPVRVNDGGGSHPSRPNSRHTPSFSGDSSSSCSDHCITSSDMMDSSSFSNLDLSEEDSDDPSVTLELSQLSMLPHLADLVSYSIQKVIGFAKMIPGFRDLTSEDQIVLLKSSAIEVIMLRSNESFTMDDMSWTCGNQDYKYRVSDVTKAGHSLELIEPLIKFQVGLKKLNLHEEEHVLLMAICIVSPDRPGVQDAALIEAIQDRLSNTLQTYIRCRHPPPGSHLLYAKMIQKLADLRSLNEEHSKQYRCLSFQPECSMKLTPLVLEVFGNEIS
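The screen uses fluorescence polarization to detect compounds that interfere with recruitment of the SRC2-3 coactivator peptide to VDR; plates are read after 2 h at room temperature.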
PLK1 PBD block – PLK1 (human) polo-box domain binding inhibition; P53350; Plk1 PBD binding of FITC phosphopeptide, fluorescence polarization; Potency, µM, without a hit: max response, negative = inhibition, most hits filed as inhibitors; 360,000 compounds, 2.8% hits; further: series mostly up to about 57 µM; on the % scale 0 is the no-effect control and ±100 the full control effect; nearly all actives have a fitted effect of over 65% in size
An asterisk follows results filed as active; u = inconclusive; x = no result given; [ ] = remark or other dose. The call rests on the fitted dose curve; in most records, active means well fitted curve in the direction sought with a large enough effect; inconclusive means small, poorly fitted or top-dose-only effect, or another doubt; inactive means no such curve, though single readings can be large; an effect the other way counts as inactive or inconclusive. Potency means the concentration at half of the fitted maximal effect.

SMILES	JMJD2A Tudor inh	HP1b binding inh	BAZ2B block	G9a inh	VDR inh	PLK1 PBD block
CCOC(=O)CNC(=O)CSc1nnc(-c2ccc(OC)cc2)n1CC	-2.1%	11.1%	0.6%	-1.7%[59 µM]	-8.6%	-1.9%
Cc1ccc(/C=C/C(=O)OCC(=O)N2CC(=O)Nc3ccccc32)o1	56.2µM*	-11.1%	u	50.1µM*	-24.2%	26.7µM*
NC(=S)N=Nc1c(O)n(CC(=O)Nc2ccccc2)c2ccccc12	-1.4%	36.2%	2.8%	-1.9%	9.9%	0.3%
COc1cc(C(=O)Nc2ccc(NC(=O)c3cccc(Cl)c3)nc2)cc(OC)c1OC	-20.7%	3.0%	-10.7%	-3.3%	8.9%	-4.9%
O=C(NC(=S)N1CCOCC1)C12CCC3CC(CC(C3)C1)C2	-23.4%	-11.0%	12.4%	9.6%[59 µM]	-4.2%	29.9µM*
Cc1cc(C)c2c(n1)SCC(=O)N2CC(=O)Nc1ccccc1Cl	-8.6%	31.5%	-0.4%	-3.0%	-8.1%	-2.4%
N#Cc1ccc2c(=O)n(-c3ccccc3)sc2c1	x	x	x	x	x	2.99µM*
CCOCCCNC(=O)C(NC(=O)C1CCC(C)CC1)C(C)C (stereo not drawn)	-10.6%	27.3%	5.0%	-4.0%[59 µM]	-3.4%	x
CC(=O)c1ccc(NC(=S)N2C(C)CCCC2C)cc1 (stereo not drawn)	x	x	10.9%	50.1µM*	x	x
CCc1cc(C(=O)NNC(=O)CCN2CCN(c3ccccc3)CC2)sc1C	-27.2%	14.4%	u	39.8µM*	-1.1%	-0.7%
COc1cc2nc(Nc3ccc(F)cc3)nc(N)c2cc1OC	-18.9%	27.7%	-23.9%	79.4µM*	-6.4%	4.3%
CC(/C=C1\SC(=S)N(CCC(=O)Nc2ccccc2O)C1=O)=C\c1ccccc1	-25.5%	16.4%	1.5%	67.2%	-6.8%	21.3%
CCOC(=O)c1cc(-c2ccc(F)cc2)n(CCC(=O)NC2CCCCC2)c1C	-9.3%	3.2%	-6.2%	-10.3%[59 µM]	-4.8%	x
O=[N+]([O-])c1cccc(/C=N/n2c(COc3ccccc3)n[nH]c2=S)c1	56.2µM*	-40.5%	u	4.7%[0.501 µM]	-23.7%	u
Cc1cccc(NC(=O)Cn2c(O)c(N=NC(=O)c3ccccc3O)c3ccccc32)c1	u	22.1%	79.4µM*	-6.3%[59 µM]	-21.3%	u
Cc1nc2ccc(NC(=S)N3CCCC3)cc2nc1C	-7.7%	26.0%	-11.6%	x	-21.7%	-11.2%
Cc1cc2cc(CN(CCCN3CCOCC3)C(=O)NC3CCCCC3)c(=O)[nH]c2cc1C	-20.9%	10.1%	7.4%	14.1µM*	7.2%	-2.4%
COc1cc(C(=O)C(=O)c2ccc(O)c(OC)c2)ccc1O	-1.3%	41.7%	-7.1%	7.6%[12.7 µM]	5.5%	1.0%
O=C(NCc1cccnc1)C1CC(c2ccc(Cl)c(Cl)c2)=NO1 (stereo not drawn)	-9.9%	31.6%	2.8%	x	-29.2%	-5.9%
COC(=O)c1sc(=S)sc1C(=O)OC	u	u	-37.9%	28.2µM*	-30.0%	-22.2%
O=C1c2cccc3c(O)ccc(c23)C(=O)N1Cc1ccccc1	36.1%	49.8%	5.5%	9.4%[2.33 µM]	8.9%	5.97µM*
Cc1ccc2nc(Cl)cc(=O)n2c1	-2.1%	26.2%	x	x	11.7%	-2.2%
CC(=O)c1ccc2c(c1)CCN2	-15.3%	16.4%	x	x	6.2%	-12.9%
Cc1cc(NC(=O)CSc2nnc3c(C)cc4cc5c(cc4n23)OCO5)no1	x	x	-3.2%	35.5µM*	x	x
O=C(/C=C/c1ccco1)N1CCN(S(=O)(=O)c2ccccc2)CC1	56.2µM*	50.1µM*	x	x	-6.6%	-26.1%
SMILES	JMJD2A Tudor inh	HP1b binding inh	BAZ2B block	G9a inh	VDR inh	PLK1 PBD block
COc1ccccc1N=C(C)C1=C(O)CC(c2ccccc2)CC1=O (stereo not drawn)	u	18.0%	u	50.1µM*	-25.3%	-2.5%
Cc1c(-c2ccccc2)n(O)c(-c2ccc(N(C)C)cc2)[n+]1[O-]	x	x	x	x	x	-9.0%
COc1ccc(OC)c(CCNC(=O)CCc2nnc3ccc(N4CCOCC4)nn23)c1	u	4.3%	-37.3%	10.8%	-20.4%	29.9µM*
COc1ccc(C2C(C(C)=O)=C(O)C(=O)N2CCc2c[nH]c3ccccc23)cc1OC (stereo not drawn)	-14.6%	26.7%	-32.9%	25.1µM*	4.2%	1.1%
O=C1NC(=O)/C(=C\c2ccc(Sc3ccc(Cl)cc3)o2)N1	-35.7%	4.4%	-33.4%	-39.9%[59 µM]	-2.6%	u
O=C(O)CN1C(=O)/C(=C/c2ccccc2Br)Oc2ccccc21	0.0%	38.8%	12.7%	11.9%	0.1%	-9.0%
COc1ccc(C=NNC(=O)c2ccccc2OCc2ccc(F)cc2)c(OC)c1	-17.8%	30.2%	x	x	3.6%	-5.8%
COC(=O)C[C@H]1c2cc(C(F)(F)F)ccc2S(=O)(=O)N1C1CCCC1	u	32.4%	x	x	-17.3%	-2.2%
CC(=O)Nc1ccc(S(=O)(=O)Nc2nnc(C3CCCCC3)s2)cc1	-9.3%	-7.3%	7.3%	u	-15.0%	23.8µM*
OCC(O)CS (stereo not drawn)	x	x	x	18.9%[59 µM]	9.4%	x
Oc1ccc(N=Nc2ccc3ccccc3c2)cc1	44.7µM*	u	31.6µM*	-2.8%[0.501 µM]	-7.7%	7.4%
O=C(O)c1cc(-c2ccc(/C=N/Nc3ccc([N+](=O)[O-])cn3)o2)ccc1Cl	39.8µM*	u	x	79.4µM*	u	u
CC1CC(C)CN(C(=O)c2ccc3c(c2)N(Cc2ccccc2)CCS3)C1 (stereo not drawn)	u	11.1%	u	39.8µM*	u	-20.9%
Cc1ccc(-n2ccnc(NCCc3ccc(S(N)(=O)=O)cc3)c2=O)c(C)c1	-23.4%	1.9%	u	u	8.9%	x
CCN(CC)C(=O)c1cccc(NC(=O)C2=COCCO2)c1	-17.3%	33.4%	-3.3%	17.2%[12.7 µM]	-4.5%	-10.8%
CSc1sccc1/C=C(/C#N)C(=O)c1ccco1	-21.0%	-21.9%	-22.1%	u	u	0.844µM*
COc1ccc(NC(=O)CCCN2C(=O)CN(C)C2=O)cc1Cl	6.1%	43.1%	8.5%	20.4%[12.7 µM]	-8.7%	1.5%
CCC(CC)NC(=O)COC(=O)c1ccc2c(c1)C(=O)N(Cc1ccco1)C2=O	-12.0%	5.7%	-10.9%	3.9%	6.3%	-7.2%
